Screening results: PubChem, Broad Institute
IDE exosite inh – exo-site inhibitors of human IDE, primary screen, biochemical, fluorescence anisotropy, probe displacement; Insulin-degrading enzyme (Homo sapiens), P14735; purified IDE, FL-6b probe fluorescence polarization; hits give low values; z-score at 20 µM; 17,000 compounds, 6.3% hits;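 active = z-score of -3 or lower, meaning strong loss of probe binding signal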;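 note: His-tagged human IDE residues 42-1019 made in E. coli with 30 nM FL-6b probe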
Numbers stand for hits; – = inactive. This is one part of a sample in which hits are shown more often than they occur.

SMILES	IDE exosite inh
COc1ccccc1-c1ccc([C@H]2[C@H]3CN(C(=O)NC4CCCC4)CCCCN3[C@H]2CO)cc1	-14
COc1ccc(-c2ccc([C@@H]3[C@@H](C#N)N(C(=O)CN(C)C)[C@@H]3CO)cc2)cc1	–
O=C(NC1CCCC1)N1CCCCN2[C@H](CO)[C@H](c3ccc(-c4ccncc4)cc3)[C@@H]2C1	–
C[C@H](NC(=O)C[C@@H]1CC[C@H]2[C@@H](COC[C@@H](O)CN2C(=O)Nc2cccc(Cl)c2)O1)c1ccccc1	–
N#C[C@@H]1[C@@H](c2ccc(C#CCC3CCCC3)cc2)[C@H](CO)N1C(=O)c1ccccn1	–
Cc1ccccc1-c1ccc([C@@H]2[C@@H](CO)N3C(=O)CN(C(=O)c4cccnc4)C[C@H]23)cc1	–
O=C(C[C@H]1C[C@@H]2c3cc(NC(=O)C4CCC4)ccc3O[C@@H]2[C@H](CO)O1)NC1CCCC1	–
CO[C@H](CN(C)C(=O)c1cnccn1)[C@H](C)CN([C@H](C)CO)S(=O)(=O)c1ccccc1	–
N#C[C@H]1[C@@H](c2ccccc2)[C@@H](CO)N1C(=O)c1ccccc1F	–
COc1ccccc1-c1ccc([C@H]2[C@H]3CN(Cc4ccncc4)CCCCN3[C@H]2CO)cc1	-4.7
C[C@H]1CC=CC[C@@H](c2ccc3c(c2)OCO3)NC(=O)[C@H](C)N(C)C(=O)c2ccccc2O1 (mixture of isomers)	–
c1cncc(CN2C[C@@H]3N[C@H](C2)C3c2ccc(-c3cccnc3)cc2)c1 (some centres not stated)	–
CN(C)CC(=O)N1C[C@@H]2N[C@H](C1)C2c1ccc(C2=CCCCC2)cc1 (some centres not stated)	–
Cc1ccc(-c2ccc([C@@H]3[C@@H](CO)N4C(=O)CN(C(=O)c5cccnc5)C[C@H]34)cc2)cc1	–
O=S(=O)(Cc1ccccc1)N1CCCCN2[C@H](C1)[C@H](c1ccc(-c3cccnc3)cc1)[C@@H]2CO	–
CN(C)CC(=O)N1[C@H](C#N)[C@H](c2ccc(-c3ccccc3F)cc2)[C@@H]1CO	–
COc1ccc(-c2ccc(C3[C@@H]4CN(S(=O)(=O)c5ccccc5C)C[C@H]3N4)cc2)cc1 (some centres not stated)	–
COc1cccc(C(=O)Nc2ccc3c(c2)C(=O)N(C)[C@H]2CC[C@H](CC(=O)NCc4ccc(F)cc4)O[C@H]2CO3)c1	–
COc1ccccc1CNC(=O)C[C@H]1C=C[C@H](NC(=O)CC2CC2)[C@H](CO)O1	–
CC(C)(O)C#Cc1ccc([C@H]2[C@@H](CO)N3CCCCN(C(=O)c4cccnc4)C[C@H]23)cc1	–
OC[C@H]1[C@H](c2ccc(Br)cc2)[C@@H]2CN(Cc3cncnc3)CCCCN12	–
CCS(=O)(=O)N1CC(=O)N2[C@H](CO)[C@@H](c3ccc(-c4cccc(F)c4)cc3)[C@@H]2C1	-3.2
O=S(=O)(c1ccccc1)N1CCCCN2[C@H](CO)[C@H](c3ccc(C#Cc4ccccn4)cc3)[C@H]2C1	-3.2
C[C@@H]1CN([C@H](C)CO)C(=O)Cc2cc(NC(=O)CCC(F)(F)F)ccc2O[C@H]1CN(C)CC1CC1	–
O=C(Nc1ccccc1F)N1CC(=O)N2[C@H](C1)[C@@H](c1ccc(C#Cc3ccc(F)cc3)cc1)[C@@H]2CO	–
SMILES	IDE exosite inh
OC[C@H]1[C@@H](c2ccc(Br)cc2)[C@@H]2CNCCCCN12	–
CCS(=O)(=O)N1CC(=O)N2[C@H](CO)[C@@H](c3ccc(-c4ccccc4C)cc3)[C@H]2C1	–
COc1ccccc1-c1ccc([C@@H]2[C@@H](CO)N3CCCCN(C(=O)NC4CCCC4)C[C@H]23)cc1	-8.4
O=C(CC1CC1)N1CC(=O)N2[C@H](C1)[C@@H](c1ccc(C#Cc3cccc(F)c3)cc1)[C@@H]2CO	–
O=C1CNC[C@@H]2[C@@H](c3ccc(-c4ccccc4F)cc3)[C@@H](CO)N12	–
COc1ccc2c3c(n(C)c2c1)[C@H](CO)N(C)CC31CCN(C(=O)c2cccnc2)CC1	–
O=C(Cc1ccccc1)N1CC(=O)N2[C@H](C1)[C@@H](c1ccc(C#CCc3ccccc3)cc1)[C@@H]2CO	–
CCCC#Cc1ccc([C@H]2[C@H](CO)N3C(=O)CN(C(=O)NCCC)C[C@@H]23)cc1	–
COc1ccc(-c2ccc([C@H]3[C@H]4CN(C(=O)C5CC5)CC(=O)N4[C@H]3CO)cc2)cc1	–
N#C[C@H]1[C@@H](c2ccc(C3=CCCC3)cc2)[C@H](CO)N1C(=O)C1CCC1	–
CCCC#Cc1ccc([C@@H]2[C@@H](CO)N3CCCCN(Cc4ccncc4)C[C@H]23)cc1	–
COc1ccc2c3c(n(C)c2c1)[C@@H](CO)N(C(=O)Nc1c(C)noc1C)CC31CN(CC2CC2)C1	–
CO[C@@H]1CN(C)C(=O)c2cc(NC(=O)c3cnccn3)ccc2OC[C@H](C)NC[C@@H]1C	–
COc1ccc(CN(C)C[C@@H]2OCc3cnnn3CCCC(=O)N([C@@H](C)CO)C[C@@H]2C)cc1	–
N#Cc1cccc(-c2ccc(C3[C@@H]4CN(C(=O)C5CCCCC5)C[C@H]3N4)cc2)c1 (some centres not stated)	–
C/C=C/c1ccc([C@H]2[C@@H](CO)N3CCCCN(C(=O)Nc4ccc(F)cc4)C[C@H]23)cc1	–
COc1cccc(-c2ccc([C@@H]3[C@H]4CN(C(=O)C5CCC5)CC(=O)N4[C@H]3CO)cc2)c1	-9.32
Cc1cccc(S(=O)(=O)N[C@H]2CC[C@H](CCNC(=O)Nc3cc(F)ccc3F)O[C@H]2CO)c1	–
O=C(CC1CC1)N1CC(=O)N2[C@H](C1)[C@H](c1ccc(/C=C/c3ccccc3)cc1)[C@@H]2CO	-3.8
CC(=O)N(C[C@@H]1N[C@@H](CO)[C@H]1c1ccc(-c2cccnc2)cc1)C1CCCC1	–
O=C(c1ccccn1)N1CC2(C1)[C@H](c1ccccc1)[C@@H](CO)N2Cc1ccc(F)cc1	–
O=C(c1ccccn1)N1CC(=O)N2[C@@H](CO)[C@@H](c3ccc(C#Cc4ccccc4)cc3)[C@@H]2C1	-20
O=C(c1ccncc1)N1CCCCN2[C@H](CO)[C@@H](c3ccc(C#Cc4ccccn4)cc3)[C@@H]2C1	–
O=C(c1ccccn1)N1CC2(C1)[C@@H](c1ccccc1)[C@@H](CO)N2Cc1ccc(F)cc1	–
CO[C@@H]1CN(C)C(=O)c2cc(NC(=O)Cc3ccccc3)ccc2OC[C@@H](C)N(C(=O)c2ccccc2F)C[C@@H]1C	–
SMILES	IDE exosite inh
COc1ccc(-c2ccc(C3[C@@H]4CN(C(=O)c5cnccn5)C[C@H]3N4)cc2)cc1 (some centres not stated)	–
CCC(=O)N1CC2(C1)[C@H](c1ccc(-c3cccc(C)c3)cc1)[C@@H](CO)N2S(C)(=O)=O	–
OC[C@@H]1[C@@H](c2ccccc2)C2(CN(Cc3cc(F)ccc3F)C2)N1CC1CCCC1	–
COCC(=O)N(C)C[C@H]1[C@H](c2ccccc2)[C@H](CO)N1C(=O)Cc1cccnc1	–
N#C[C@@H]1[C@H](c2ccc(-c3ccc(F)cc3)cc2)[C@@H](CO)N1C(=O)Cc1ccccc1	–
CCCC#Cc1ccc([C@H]2[C@@H](CO)N3C(=O)CN(C(=O)NCCC)C[C@@H]23)cc1	–
O=C(c1cccnc1)N1CCCCN2[C@H](C1)[C@@H](c1ccc(C#Cc3ccccn3)cc1)[C@@H]2CO	-3.8
C[C@@H]1CN([C@H](C)CO)C(=O)c2cc(-c3cccc(C#N)c3)cnc2O[C@H]1CN(C)C(=O)C1CCOCC1	–
CCCC#Cc1ccc([C@H]2[C@@H](CO)N3CCCCN(C(=O)NC4CCCC4)C[C@@H]23)cc1	–
